Screens from PubChem BioAssay.
rCAG RNA binder: binds r(CAG) RNA repeats; inhibition, % at 3 µM; AID 651821; r(CAG) RNA repeat, TO-PRO-1 dye displacement fluorescence; hit rate 1.3% among 370,000;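 active means inhibition above the plate cutoff, the mean of all test compounds on that plate plus 3 SD, cut at about 35% in these data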;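 further: 0% = DMSO alone and 100% = 100 µM mitoxantrone as full dye displacement; higher means more dye released from RNA so lower well fluorescence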
ADAM10 inh: inhibits human ADAM10; O14672; recombinant ADAM10, EDANS/DABCYL FRET peptide cleavage, 3 h; inhibition, % at 7 µM; hit rate 0.62% among 370,000; AID 720582;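 active means inhibition above a per-campaign cutoff equal to the mean of compounds falling between control-based bounds plus 3 SD, cut at about 20% in these data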;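 further: 0% = DMSO wells while the 100% control is not disclosed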
AHR act: activates the human aryl hydrocarbon receptor. P35869. AID 2796. AHR-responsive luciferase reporter cells, luminescence. activation, % at 5 µM. hit rate 2.5% among 320,000; in the data active means activation above about 47%;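 further: 0% = vehicle wells and 100% = reference agonist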
Target sequence (P35869 whole entry, looked up): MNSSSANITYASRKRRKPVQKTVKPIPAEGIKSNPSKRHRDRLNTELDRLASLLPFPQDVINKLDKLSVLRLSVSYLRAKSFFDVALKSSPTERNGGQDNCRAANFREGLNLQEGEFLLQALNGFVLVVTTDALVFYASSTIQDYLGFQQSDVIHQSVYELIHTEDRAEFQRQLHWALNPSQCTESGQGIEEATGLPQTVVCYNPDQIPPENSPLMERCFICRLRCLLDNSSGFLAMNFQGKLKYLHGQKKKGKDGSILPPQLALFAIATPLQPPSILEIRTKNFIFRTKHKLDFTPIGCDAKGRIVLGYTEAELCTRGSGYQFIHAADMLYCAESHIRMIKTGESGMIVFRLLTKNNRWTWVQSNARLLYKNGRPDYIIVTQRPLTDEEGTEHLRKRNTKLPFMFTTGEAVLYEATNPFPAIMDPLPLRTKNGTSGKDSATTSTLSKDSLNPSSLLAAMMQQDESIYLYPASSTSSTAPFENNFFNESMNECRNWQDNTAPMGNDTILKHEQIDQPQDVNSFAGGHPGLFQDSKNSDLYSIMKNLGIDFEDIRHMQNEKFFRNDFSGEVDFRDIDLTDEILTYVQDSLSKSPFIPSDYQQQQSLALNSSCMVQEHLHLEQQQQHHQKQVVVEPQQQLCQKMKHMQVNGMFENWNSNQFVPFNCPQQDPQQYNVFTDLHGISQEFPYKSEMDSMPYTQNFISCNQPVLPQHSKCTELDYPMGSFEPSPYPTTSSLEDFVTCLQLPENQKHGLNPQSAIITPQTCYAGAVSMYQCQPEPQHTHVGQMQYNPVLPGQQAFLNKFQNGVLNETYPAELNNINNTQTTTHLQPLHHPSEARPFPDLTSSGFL
proKLK7 act: activates the human kallikrein-7 zymogen | purified proKLK7, EDANS-DABCYL substrate fluorescence; 100% is mature enzyme control, 0% vehicle | activation, % at 7 µM | hit rate 0.9% among 370,000 | AID 652039;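 active means activation above the mean of all tested compounds plus 3 SD, computed per campaign excluding outliers beyond control limits, cut at about 13% in these data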
GRIN3A LBD mod: modulators (binders) of human NR3A ligand-binding domain; AID 1259313; NR3A LBD differential scanning fluorimetry, Tm shift; 0% = protein alone, 100% = glycine-bound protein; hit rate 2.5% among 340,000; Tm shift relative to glycine control, % at 25 µM;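 active means melting temperature shift of at least 10% of the positive control shift, at one fixed dose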
ADAM17 inh: inhibitors of human ADAM17; inhibition, % at 6.95 µM; hit rate 0.83% among 370,000; recombinant ADAM17, EDANS/DABCYL FRET peptide cleavage;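 active means inhibition above the mean of compounds lying between control limits plus 3 SD, set per campaign, cut at about 8.5% in these data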;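 further: 0% = DMSO-only wells as the low control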
ADAM10 counter: inhibits human ADAM10 in ADAM17 exosite counter-screen; hit rate 47% among 2,900; recombinant ADAM10, EDANS/DABCYL FRET peptide cleavage, 3 h; shares compounds with ADAM17 inh; inhibition, % at 6.95 µM; AID 743256;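 active means mean inhibition over the triplicate runs exceeds the activity threshold set in the earlier primary screen, cut at about 20% in these data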;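 further: 0% = DMSO wells and 100% = marimastat wells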
ADAM17 confirm: human ADAM17 inhibition, confirmation. shares compounds with ADAM17 inh. recombinant ADAM17, EDANS/DABCYL QFRET peptide cleavage. inhibition, % at 6.95 µM. hit rate 65% among 2,900;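 active means mean inhibition across replicates above the hit cutoff set in the primary screen, cut at about 8.5% in these data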;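 further: 0% = DMSO wells and 100% = marimastat wells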
Numbers without * were called inactive; i = inactive; / = not tested or not shown. In the library only some 7% were active in any assay of this set; here they are far more common.

SMILES	rCAG RNA binder	ADAM10 inh	AHR act	proKLK7 act	GRIN3A LBD mod	ADAM17 inh	ADAM10 counter	ADAM17 confirm
Clc1ccc2ncc(-c3nnnn3-c3ccccc3)c(-c3ccccc3)c2c1	-4	3	1	1	-3	-3	/	/
Clc1ccc2[nH]cc(-c3nnnn3-c3ccccc3)c2c1	12	16	-6	-1	5	8.9*	29*	16*
Cc1noc(C)c1C(=O)OCC(=O)Nc1ccccc1Oc1ccccc1	1	12	1	0	0	8.7*	6	11*
COC(=O)[C@H](CC(C)C)N(CCCc1cn(Cc2ccccc2)nn1)S(=O)(=O)c1ccccc1Br	3	19	/	0	/	13*	36*	15*
Cc1cccc(NC(=O)c2cc(N3CCOCC3)nc3ccccc23)c1	1	-127	22	-37	-1	-38	/	/
CCOC(=O)c1ccc(NC(=S)N2CCSC2c2ccc(OC)cc2)cc1 (centres undefined)	3	-7	-1	0	8	1	/	/
CC(C)C[C@@H](CN1CCC[C@H]1CN1C(=O)C(=O)NC[C@@H]1Cc1ccccc1)N1C[C@H](Cc2ccc(O)cc2)N(CC2CCCCC2)C(=O)C1=O	5	9	/	0	/	10*	20*	11*
CSc1ncccc1C(=O)OCC(=O)Nc1ccc(S(=O)(=O)N2CCCC2)cc1	8	9	1	1	-8	9.5*	1	6
CCN(CCCn1c(=S)[nH]c2ccc(N3CCOCC3)cc2c1=O)c1ccccc1	6	-21	13	-20	1	-8	/	/
COc1ccc(Oc2c(C=O)c3ccccc3n2C)cc1	4	-2	3	-1	1	0	/	/
O=C(NCCc1ccc(Cl)cc1)C1CCN(c2cnccn2)CC1	-4	-47	2	1	0	-7	/	/
O=C(O)c1ccc(C=Nn2c(-c3ccc(F)cc3)n[nH]c2=S)cc1	3	2	/	1	/	-1	/	/
O=C(c1cc(COc2c(F)cccc2F)on1)N1CCC(c2ccccc2Cl)C1 (centres undefined)	3	19	7	0	-2	9.5*	13	11*
C=CCC[C@H](Cc1ccc(F)cc1)C(=O)O[C@H](CNC(=O)[C@@H](CC=C)CC(=O)N(CCO)Cc1ccccc1)c1ccccc1	4	14	0	1	1	11*	45*	22*
CC(C)CCCCCCNC(=S)Nc1ccc(S(=O)(=O)N2CCOCC2)cc1	10	16	-1	0	27*	9.0*	47*	23*
CN(CCc1ccccn1)C(=O)Cn1nc(-c2ccccc2)ccc1=O	-2	-5	/	0	/	0	/	/
CCn1cnc2cc(NCc3ccncc3)ccc21	-1	-11	19	1	0	-9	/	/
Cc1cccc(NC(=O)c2nc[nH]c2C(=O)N[C@@H](CC(C)C)C(=O)OC(C)(C)C)c1	0	19	-1	0	-30	11*	30*	16*
CC1=C(C(=O)N(C)C)CC(CC(=O)NCCCCc2ccccc2)C(=O)N1Cc1ccc(C(C)(C)C)cc1 (centres undefined)	3	-2	/	0	/	11*	26*	12*
Cc1cc(NC(=O)COC(=O)C(Nc2ccc(C(F)(F)F)cc2Cl)C(C)C)no1 (centres undefined)	-3	20	2	-1	6	10*	41*	24*
O=C(Oc1ccc2c3c(c(=O)oc2c1)CCCC3)c1cccs1	-4	i	-5	-24	4	-263	/	/
COc1ccc(CNC(=O)C/C(C)=N/NC(=O)Cc2ccc(OC)c(OC)c2)cc1	1	18	11	0	-1	9.9*	-5	2
COc1ccc(NC(=O)CCC(=O)Nc2nnc(C(C)C)s2)cc1Cl	-3	2	33	1	0	-3	/	/
COC(=O)C1=C(C)N(Cc2cccc(C(F)(F)F)c2)C(=NCc2cc(OC)c(OC)c(OC)c2)NC1c1cccc(F)c1 (centres undefined)	5	1	/	0	/	-1	/	/
COc1cc(N=c2ssnc2Cl)cc(OC)c1OC	3	5	5	0	5	-3	/	/
SMILES	rCAG RNA binder	ADAM10 inh	AHR act	proKLK7 act	GRIN3A LBD mod	ADAM17 inh	ADAM10 counter	ADAM17 confirm
CCn1nc(NC(=O)c2ccncc2)c2cc3cccc(C)c3nc21	0	9	32	0	-1	1	/	/
O=C(Nc1cccc(S(=O)(=O)C(F)F)c1)c1ccc(S(=O)(=O)N2CCOCC2)cc1	7	13	3	0	1	11*	14	9.6*
Cc1onc(-c2ccccc2)c1C(=O)Nc1ccc(Cl)c(S(=O)(=O)N2CCOCC2)c1	5	-4	4	0	3	11*	10	6
CCN(CC)C(=O)CN(c1cc2c(cc1OC)oc1ccccc12)S(=O)(=O)c1ccc(C)cc1	12	19	3	0	-2	16*	0	8
COc1ccc(Nc2nc(-c3sc(C)nc3C)cs2)cc1	-4	9	44	0	-10	1	/	/
COC(=O)c1ccc(CCc2cc(O)c(Br)cc2O)cc1	6	0	/	2	-7	8.9*	-2	-1
Cc1ccc(CN2CCCCC(NC(=O)c3cccc(F)c3)C2=O)cc1 (centres undefined)	0	-2	/	0	/	-1	/	/
N#Cc1c(NC(=O)COC(=O)C2CC3C=CC2C3)oc(-c2ccccc2)c1-c1ccccc1 (centres undefined)	16	16	20	1	5	8.9*	-14	-2
COc1cc(/C=C/c2ccc3cccc(OC)c3n2)c(OC(C)=O)c([N+](=O)[O-])c1	7	2	25	-1	9	3	/	/
O=C(NC(Nc1nc2ccc([N+](=O)[O-])cc2s1)(C(F)(F)F)C(F)(F)F)c1ccccc1Cl	21	16	-14	0	13*	11*	22*	13*
COc1ccccc1NC(=O)N(C)C[C@@H]1OCc2cnnn2CCCC(=O)N([C@@H](C)CO)C[C@H]1C	1	-1	/	1	/	8.8*	-5	-2
CCCNC(=O)CCc1c(C)nc2nc(C)nn2c1C	1	5	-3	0	-1	0	/	/
Cc1snc(SCC(=O)c2ccc(Cl)cc2)c1C#N	6	5	-6	0	-1	-1	/	/
